High-throughput results (PubChem)
Rows were chosen to be rich in hits. Some 3.2% of all compounds tested hit in one or more screens of this group.
LGR2 antag = inhibitors of bursicon-induced Drosophila LGR2 receptor cAMP signaling. actives 0.35% (n = 380,000). inhibition, % at 9.99 µM. HEK293 LGR2, CRE-luciferase, bursicon-stimulated, 4 h;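 active = drop in luminescence signal, shown as inhibition above about 50% in the replicate tests, limit read from the data, passing the limit was not always enough; inconclusive = probably only some replicates passing the limit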;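 note: agonist challenge used bursicon conditioned medium at about half maximal strength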
TROY NFkB inh = inhibitors of TROY-dependent NF-kB signaling; Q293 LMP1-TROYcd NF-kB luciferase reporter, 4 h; inhibition, % at 10 µM; actives 0.98% (n = 360,000); AID 1347056;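 active = compounds whose plate-normalised and pattern-corrected inhibition of the luciferase reporter signal at the single screening dose is 50% or more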
EBV LMP1 NFkB = reduces LMP1-driven NF-kappaB luciferase signal. LMP1-induced NF-kappaB luciferase reporter cells, luminescence. inhibition, % at 12.5 µM. actives 0.69% (n = 350,000); in the data active = inhibition above about 41%; inconclusive = no clear call, values can overlap the other calls;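 note: 0% = neutral control wells and 100% = reference inhibitor control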
EWS-Fli inh = inhibitors of EWS/Fli oncoprotein transcriptional activity; A673 NR0B1-luciferase reporter, viability-normalised; inhibition, % at 12.6 µM; actives 0.67% (n = 350,000);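 active = mean inhibition of at least 50% after viability correction, with every replicate also passing that limit; inconclusive = mean reaches 50% but only one of two replicates passes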;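 note: firefly luciferase signal divided by Alamar Blue viability fluorescence both relative to DMSO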
PAX8 inh HTS = inhibitors of PAX8 transcriptional activity in RMG-I cells; inhibition, % at 12.6 µM; RMG-I TPO-luciferase reporter, SteadyGlo, 24 h; actives 1.2% (n = 360,000);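 active = mean replicate inhibition at least 60% with every replicate also reaching 60%; inconclusive = only one of the two criteria is met; inactive = mean below 60% and not all replicates reaching 60%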;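 note: luciferase light reporting Pax8 driven TPO promoter activity; plate controls were median of neutral control wells for no effect and mitoxantrone controls for full effect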
TWEAK Fn14 block = blocks TWEAK-Fn14 interaction in a reporter cell assay. TWEAK-stimulated Fn14 reporter cells, luciferase luminescence, 8 h. AID 1159606. actives 2% (n = 360,000). inhibition, % at 10 µM; in the data active = inhibition above about 50%
An asterisk follows results filed as active.

`COc1cc(-c2noc(C)c2C#Cc2ccccn2)cc(OC)c1OC` gave LGR2 antag -7, TROY NFkB inh 8, EBV LMP1 NFkB 5, EWS-Fli inh 54*, PAX8 inh HTS 29 and TWEAK Fn14 block -8.
CN(C)c1ccc(N=Nc2ccc(S(N)(=O)=O)cc2)cc1 was read as LGR2 antag -64, TROY NFkB inh -21, EBV LMP1 NFkB -34, PAX8 inh HTS -195 and TWEAK Fn14 block 15.
`COc1cccc(C2=CC(=O)C[C@H](c3ccc4c(c3)OCO4)C2)c1` gave TROY NFkB inh -12, EBV LMP1 NFkB 48* and TWEAK Fn14 block -11.
Screening COCC(=O)N1CC(=O)N2[C@H](C1)[C@H](c1ccc(C#CC3CC3)cc1)[C@@H]2CO returned LGR2 antag 6, EWS-Fli inh 5 and PAX8 inh HTS -12.
`CCCN(C)C[C@H]1OCCCC[C@H](C)Oc2ccc(NC(=O)c3ccncc3)cc2C(=O)N([C@H](C)CO)C[C@H]1C` gave LGR2 antag 13, EWS-Fli inh 0 and PAX8 inh HTS -7.
`C[C@H](CO)N1C[C@H](C)[C@H](CN(C)S(=O)(=O)c2ccc(F)cc2)Oc2ncc(-c3cccc(C(F)(F)F)c3)cc2C1=O` gave LGR2 antag -1 and EWS-Fli inh 34.
Screening C[C@@H]1CCCCO[C@@H](CN(C)C(=O)Nc2ccc(C(F)(F)F)cc2)[C@H](C)CN([C@H](C)CO)C(=O)c2cc(NS(=O)(=O)c3cccs3)ccc2O1 returned LGR2 antag 6, EWS-Fli inh 27 and PAX8 inh HTS 85*.
`Cc1ccc(S(=O)(=O)N(C)C[C@H]2OCc3cnnn3CCCC(=O)N([C@@H](C)CO)C[C@@H]2C)cc1` gave LGR2 antag 0, EWS-Fli inh -2 and PAX8 inh HTS -6.
For CC1Cc2cc(/C(O)=C3/C(=O)C(=O)N(Cc4ccco4)C3c3cccs3)ccc2O1 (configuration not stated) the results were TROY NFkB inh 65*, EBV LMP1 NFkB -8 and TWEAK Fn14 block 66*.
For COc1ccc(/C=N/N=C/c2ccc(OC)c(OC)c2)cc1OC the results were TROY NFkB inh -7, EBV LMP1 NFkB 44*, PAX8 inh HTS 7 and TWEAK Fn14 block -13.
`CCOC(=O)c1csc(NC(=O)c2ccc(OCC)cc2)n1` gave LGR2 antag 50, TROY NFkB inh 0, EBV LMP1 NFkB 15, EWS-Fli inh 53*, PAX8 inh HTS 10 and TWEAK Fn14 block 37.
Screening CC1(C(=O)NCc2ccccc2)Cc2c(-c3cccc(C(N)=O)c3)ccnc2O1 (configuration not stated) returned LGR2 antag -20, TROY NFkB inh -7, EWS-Fli inh 58*, PAX8 inh HTS 51 and TWEAK Fn14 block 2.
`COc1ccccc1/C=C/c1nc2ccccc2c(=O)o1` gave LGR2 antag 2, TROY NFkB inh -14, EBV LMP1 NFkB -14, EWS-Fli inh -111, PAX8 inh HTS -110 and TWEAK Fn14 block 27.
`CC1(C(=O)Nc2cccc(C#N)c2)CCN1C(=O)c1ccccc1CCc1ccccc1` (configuration not stated) gave LGR2 antag 19, TROY NFkB inh -6, EWS-Fli inh 5, PAX8 inh HTS 15 and TWEAK Fn14 block 11.
O=C1c2ccc(-c3nc4ccccc4o3)cc2C(=O)N1Cc1ccccc1 was read as TROY NFkB inh 5, EBV LMP1 NFkB -26, PAX8 inh HTS 64* and TWEAK Fn14 block -8.
For O=C(Nc1ccccc1Br)C1CC(=O)N(c2ccc3c(c2)OCCO3)C1 (configuration not stated) the results were LGR2 antag 11, TROY NFkB inh 12, EBV LMP1 NFkB 0, EWS-Fli inh -5, PAX8 inh HTS -11 and TWEAK Fn14 block 5.
CC(C)C#Cc1ccc2c(c1)O[C@@H](CN(C)Cc1cncnc1)[C@H](C)CN([C@@H](C)CO)S2(=O)=O was read as LGR2 antag 10 and EWS-Fli inh 5.
O=C1C(Cl)=C(Nc2ccccc2)C(=O)c2ccccc21 was read as LGR2 antag -9, TROY NFkB inh 70*, EBV LMP1 NFkB 93*, PAX8 inh HTS -12 and TWEAK Fn14 block 44.
`COc1cccc(CN(C)C(=O)c2cccc(NC(=O)CC3SC(N4CCCCC4)=NC3=O)c2)c1OC` (configuration not stated) gave LGR2 antag 7, TROY NFkB inh 3, EBV LMP1 NFkB 3, EWS-Fli inh 1, PAX8 inh HTS 13 and TWEAK Fn14 block 1.
Screening COc1ccc(NC(=O)N(C)C[C@H]2OCCCC[C@@H](C)Oc3ccc(NS(C)(=O)=O)cc3C(=O)N([C@H](C)CO)C[C@@H]2C)cc1 returned LGR2 antag 5, EWS-Fli inh -3 and PAX8 inh HTS -6.
For Cc1ccc(NS(=O)(=O)c2ccc(NC(=O)CN(c3cc([N+](=O)[O-])ccc3C)S(C)(=O)=O)cc2)c(C)c1 the results were LGR2 antag 17, TROY NFkB inh 39, EBV LMP1 NFkB -71, EWS-Fli inh -2, PAX8 inh HTS 48 and TWEAK Fn14 block 62*.
`CC(=O)Nc1cc(C(C)C)c(O)c(C(C)C)c1` gave LGR2 antag 24, TROY NFkB inh -5, EBV LMP1 NFkB 2 and TWEAK Fn14 block 18.
Nc1nc(NCc2ccccc2)nc(NCc2ccccc2)c1[N+](=O)[O-] was read as LGR2 antag 3, TROY NFkB inh -11, EBV LMP1 NFkB -7, PAX8 inh HTS 2 and TWEAK Fn14 block -14.
CCOC(=O)C1=CN(Cc2cccc(-c3cccnc3)c2)S(=O)(=O)N(CC)C1C (configuration not stated) was read as LGR2 antag 22, TROY NFkB inh -4, EBV LMP1 NFkB -9, EWS-Fli inh -23, PAX8 inh HTS -14 and TWEAK Fn14 block 6.
COCC(=O)N1[C@H](CO)[C@@H](c2ccccc2)C12CN(C(=O)c1cccc(F)c1)C2 was read as LGR2 antag 5, EWS-Fli inh -2 and PAX8 inh HTS -8.
C[C@@H]1CN([C@@H](C)CO)C(=O)c2cc(/C=C/c3ccccc3)cnc2O[C@@H]1CN(C)C(=O)Nc1ccc(C(F)(F)F)cc1 was read as LGR2 antag 22 and EWS-Fli inh 52*.
For C[C@@H]1CCCCO[C@H](CN(C)Cc2ccc(C(F)(F)F)cc2)[C@@H](C)CN([C@@H](C)CO)C(=O)c2cc(NS(=O)(=O)c3ccc(Cl)cc3)ccc2O1 the results were LGR2 antag 48, EWS-Fli inh 17 and PAX8 inh HTS 113*.
Cc1ccc(N(C)S(=O)(=O)c2ccc(-c3cc(C)no3)s2)cc1 was read as LGR2 antag -11, TROY NFkB inh 3, EBV LMP1 NFkB -2, EWS-Fli inh 54*, PAX8 inh HTS 26 and TWEAK Fn14 block -9.
